# Assay outcomes: PubChem BioAssay, several laboratories
# The list is not random: actives were taken first. Their share in the collection is about 3%.
# BioA inh: inhibitors of Mycobacterium tuberculosis BioA enzyme; inhibition, % at 9.99 µM; 0.096% of 360,000 active; purified M. tuberculosis BioA enzyme, plate reader; in the data active means inhibition above about 40%
# FBA Mtb inh: Mtb fructose-bisphosphate aldolase inhibition. P9WQA3. purified M. tuberculosis FBA, fluorescence read-out. inhibition, % at 1 µM. 2.3% of 360,000 active; in the data active means inhibition above about 27%;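 further: 0% = vehicle and 100% = reference inhibitor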
# FadD28 FP inh: inhibitors of Mycobacterium tuberculosis FadD28 bisubstrate binding. 0.22% of 360,000 active. FadD28 bisubstrate probe binding, fluorescence polarization. inhibition, % at 12.5 µM; in the data active means inhibition above about 8.5%, passing the limit was not always enough
# GDH-TPI inh: GDH-TPI coupled enzyme inhibition counter-screen; GDH-TPI coupled enzyme counterscreen, NADH absorbance; inhibition, % at 4.8 µM; 1.2% of 360,000 active; in the data active means inhibition above about 30%;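 further: 0% = DMSO wells and 100% = wells lacking the enzyme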
# Rv3671c protease: inhibitors of M. tuberculosis serine protease Rv3671c | P9WHR9 | inhibition, % at 5.96 µM | 0.048% of 320,000 active; in the data active means inhibition above about 38%;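 further: extracellular domain of Rv3671c used as enzyme; 0% = enzyme with DMSO and 100% = no enzyme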
# Target sequence (P9WHR9 whole entry, looked up, the tested form may be a part): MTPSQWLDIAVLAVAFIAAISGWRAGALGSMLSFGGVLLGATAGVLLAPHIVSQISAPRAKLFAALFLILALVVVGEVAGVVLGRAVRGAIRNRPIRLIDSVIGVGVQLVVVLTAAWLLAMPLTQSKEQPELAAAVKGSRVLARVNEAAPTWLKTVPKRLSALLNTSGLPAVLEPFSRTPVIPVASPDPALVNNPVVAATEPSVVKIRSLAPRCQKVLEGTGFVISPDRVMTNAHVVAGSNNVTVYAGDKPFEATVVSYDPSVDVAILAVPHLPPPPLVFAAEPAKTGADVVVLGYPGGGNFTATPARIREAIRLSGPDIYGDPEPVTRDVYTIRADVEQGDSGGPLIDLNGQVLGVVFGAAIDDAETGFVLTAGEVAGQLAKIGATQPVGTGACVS
# * marks the source's active call; other numbers are inactive results; x = not tested or not shown; + = active, no number.
SMILES,BioA inh,FBA Mtb inh,FadD28 FP inh,GDH-TPI inh,Rv3671c protease
Cn1cnc(S(=O)(=O)N[C@H]2C=C[C@@H](CC(=O)NCC3CC3)O[C@@H]2CO)c1,1,x,x,x,x
C[C@@H]1CN([C@@H](C)CO)C(=O)c2cccc(N(C)C)c2O[C@H]1CN(C)Cc1ccc(C(=O)O)cc1,-2,x,x,x,x
CCOC(=O)c1c(NC(=O)C2C3CCC(O3)C2C(=O)O)sc2c1CCC(CC)C2 (stereo unspecified),3,10,2,5,3
Brc1ccc2c(c1)-c1ccccc1C1=NCCN12,-1,1,-1,14,x
Cc1ccc2nc(-c3ccc(NS(=O)(=O)c4ccc(F)c(F)c4)cc3)sc2c1,x,+,-2,28,-174
CCOC(=O)C(/C=C(\C#N)C(=O)OCC)=C(/N)N1CCN(c2c(C)cccc2C)CC1,x,4,2,50*,6
O=c1c2ccccc2ccc2ccccc12,-2,6,-2,14,1
Cc1cccc(OCC(=O)N2CCC3(CC2)CC(=O)c2ccccc2O3)c1,3,6,-4,8,-2
CCOC(=O)C1CCN(C(=O)c2cc3c(=O)n4ccccc4nc3s2)CC1,1,159*,-3,14,-1
Cc1ccc(S(=O)(=O)N(C)C[C@H]2Oc3ccc(NC(=O)c4ccncc4)cc3CC(=O)N([C@H](C)CO)C[C@H]2C)cc1,-1,x,x,x,x
Cc1cc(N(CCCl)CCCl)ccc1/C=N/NC(=O)c1ccco1,2,0,0,49*,1
CCN(CC)c1ccc(/C=N/n2c(C)cc(C)cc2=O)cc1,-2,-2,-3,33*,-9
Cc1cc(/C=C(\C#N)C(=O)NCc2ccccc2)c(C)[nH]1,-3,-2,2,31*,x
Oc1[nH]c2ccc(Br)cc2c1N=NC(=S)NCC1CCCO1 (stereo unspecified),0,-8,-5,36*,0
CN1CCN(C(=O)C[C@@H]2C[C@@H]3c4cc(NC(=O)C5CCOCC5)ccc4O[C@@H]3[C@@H](CO)O2)CC1,3,x,x,x,x
COc1cc(OC)c(-c2c3cc(O)c(=O)cc-3oc3cc(O)c(O)cc23)cc1OC,x,-8,39*,10,-452
CCS(=O)(=O)N[C@H]1CC[C@@H](CC(=O)Nc2ccc(-c3ccccc3)cc2)O[C@@H]1CO,0,x,x,x,x
COc1ccc(C(CNC(=O)c2cc3ccccc3cc2OC)N2CCCC2)cc1 (stereo unspecified),-1,6,0,34*,0
COc1cc(C=NNC(=O)c2ccccc2NS(=O)(=O)c2cccs2)cc(OC)c1O,0,0,0,23,10
Cn1ccc2c(-c3cccc(C=O)c3)cc3c(c21)C1CCC3O1 (stereo unspecified),1,3,-3,x,x
COc1cccc(C(=O)Nc2ccc3c(c2)C(=O)N(C)[C@@H]2CC[C@H](CC(=O)NCc4ccc(F)cc4)O[C@@H]2CO3)c1,-1,x,x,x,x
COC(=O)[C@@]1(Cc2ccccc2CN=[N+]=[N-])COC(c2ccc(OCCCO)cc2)=N1,3,x,x,x,x
COCCCn1c(=O)/c(=C\c2cccc(OC)c2OC)s/c1=C(/C#N)C(=O)Nc1ccc(C(=O)O)cc1,-1,-2,-5,40*,-19
CCCc1cc(=O)oc2c(CN3CCOCC3)c(O)ccc12,-1,x,-3,23,-2
O=C(C[C@H]1C[C@H]2c3cc(NC(=O)c4ccc5c(c4)OCO5)ccc3O[C@H]2[C@H](CO)O1)NCCc1ccccc1,-1,x,x,x,x
SMILES,BioA inh,FBA Mtb inh,FadD28 FP inh,GDH-TPI inh,Rv3671c protease
COC(=O)c1ccc(-c2nc3ccccc3[nH]2)cc1,-2,+,-5,19,-7
CCCCNC(=O)N(O)C1N(/N=C/c2ccco2)C(=S)SC1(C)C (stereo unspecified),0,-2,-3,44*,1
COc1ccc(/C=C/C(=O)Nc2cccnc2Cl)cc1,x,1,-1,31*,9
C[C@H](CO)N1C[C@H](C)[C@H](CN(C)S(=O)(=O)c2ccc(Cl)cc2)Oc2ccc(NC(=O)Nc3ccc4c(c3)OCO4)cc2CC1=O,1,x,x,x,x
O=C(O)c1ccc(NN=Cc2cc(=O)[nH]c(=O)[nH]2)cc1,0,-5,-4,40*,x
Cc1c(CC(=O)N2CCC(O)CC2)c(=O)oc2cc3c(cc12)CCC1(CCCCC1)O3,3,181*,-2,29,x
Cc1n[nH]c(=O)nc1N/N=C/c1ccc(O)c([N+](=O)[O-])c1,1,0,-1,43*,-5
CN(C)c1ccc2c(=O)cc[nH]c2c1,x,+,-1,x,x
